Results filed as inconclusive are left out. Calls of active or inactive are those of the source. Calls follow the shape of the dose curve; as a rule, active = well fitted inhibition curve with a large enough effect; inconclusive = small, poorly fitted or top-dose-only effect; inactive = flat fitted curve, though single readings scatter.
Tests used:
CRL-7250 = normal cell line; assay: Cytotoxic Profiling of Annotated Libraries Using Quantitative High-Throughput Screening (AID 1296008); conditions: Five cell lines viability, CellTiter-Glo ATP luminescence, 48-72 h; max response: active compounds read low; also: potency is read from the fitted curve at half-maximal effect; as to max response: % is scaled to controls: 0 for no effect and ±100 for the full control effect
Outline: (§1)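 Compounds were pin-transferred onto cells and incubated 48 or 72 hr at 37 degree Celsius, 95% humidity. CellTiter-Glo was added, plates sat 10 min at room temperature, then ATP-coupled luminescence was imaged as the viability read-out.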

HEK293 = assay: as above; conditions: Five cell lines viability, CellTiter-Glo ATP luminescence, 48-72 h; max response: active compounds read low
Outline: as §1

HaCat [1] = assay: as above; conditions: Five cell lines viability, CellTiter-Glo ATP luminescence, 48-72 h; max response: active compounds read low
Outline: as §1

KB-3-1 = assay: as above; conditions: Five cell lines viability, CellTiter-Glo ATP luminescence, 48-72 h; max response: active compounds read low
Outline: as §1

NIH3T3 = assay: as above; conditions: Five cell lines viability, CellTiter-Glo ATP luminescence, 48-72 h; max response: active compounds read low
Outline: as §1

HACAT [2] = assay: qHTS assay to identify novel small-molecules to repurpose for Merkel cell carcinoma treatment (AID 1296009); conditions: MCC and control cell lines, CellTiter-Glo viability, 72 h; at 44.8 µM (top of the series) unless noted
Outline: (§2)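 Cells exposed to NPC (8-point) and MIPE (11-point) compound dilutions for 72 hr at 37 degree celsius; viability read by CellTiter-Glo luminescence, normalized to no-cell and DMSO in-plate controls.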

HEK293T = assay: as above; conditions: MCC and control cell lines, CellTiter-Glo viability, 72 h; at 44.8 µM (top of the series) unless noted
Outline: as §2

JCK = assay: qHTS profiling for inhibitors of Plasmodium falciparum proliferation (AID 504749); also: potency is read from the fitted curve at half-maximal effect; conditions: P. falciparum in erythrocytes, SYBR Green DNA, 72 h; series mostly up to 28.7 µM
Outline: (§3)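 P. falciparum-infected erythrocytes (0.3% parasitemia, 2.5% hematocrit final) were exposed to compounds for 72 h at 37 C in 5% CO2, then lysed with SYBR Green buffer overnight at room temperature; parasite DNA fluorescence was normalized to artemisinin and DMSO controls.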

N140 = assay: as above; conditions: P. falciparum in erythrocytes, SYBR Green DNA, 72 h; series mostly up to 28.7 µM
Outline: as §3

P93_24 = assay: as above; conditions: P. falciparum in erythrocytes, SYBR Green DNA, 72 h; series mostly up to 28.7 µM
Outline: as §3

P94_40 = assay: as above; conditions: P. falciparum in erythrocytes, SYBR Green DNA, 72 h; series mostly up to 28.7 µM
Outline: as §3

PAD = assay: as above; conditions: P. falciparum in erythrocytes, SYBR Green DNA, 72 h; series mostly up to 28.7 µM
Outline: as §3

PC15 = assay: as above; conditions: P. falciparum in erythrocytes, SYBR Green DNA, 72 h; series mostly up to 28.7 µM
Outline: as §3

PC26 = assay: as above; conditions: P. falciparum in erythrocytes, SYBR Green DNA, 72 h; series mostly up to 28.7 µM
Outline: as §3

PC49 = assay: as above; conditions: P. falciparum in erythrocytes, SYBR Green DNA, 72 h; series mostly up to 28.7 µM
Outline: as §3

SC27B = assay: as above; conditions: P. falciparum in erythrocytes, SYBR Green DNA, 72 h; series mostly up to 28.7 µM
Outline: as §3

TAB109 = assay: as above; conditions: P. falciparum in erythrocytes, SYBR Green DNA, 72 h; series mostly up to 28.7 µM
Outline: as §3

TAB113 = assay: as above; conditions: P. falciparum in erythrocytes, SYBR Green DNA, 72 h; series mostly up to 28.7 µM
Outline: as §3

TAB165 = assay: as above; conditions: P. falciparum in erythrocytes, SYBR Green DNA, 72 h; series mostly up to 28.7 µM
Outline: as §3

W2 = assay: as above; conditions: P. falciparum in erythrocytes, SYBR Green DNA, 72 h; series mostly up to 28.7 µM
Outline: as §3
Also: nearly all actives have a fitted effect of over 60% in size.

COc1cc(Cc2cnc(N)nc2N)cc(OC)c1OC
inactive: outcome (CRL-7250) | outcome (HEK293) | outcome (HaCat [1]) | max response (KB-3-1) 8.08% | max response (NIH3T3) -0.336% | outcome (HACAT [2]) | outcome (HEK293T)

CNC1(C)C2CCC(C2)C1(C)C (configuration not stated)
inactive: Potency (JCK) | Potency (N140) | Potency (P93_24) | Potency (P94_40) | Potency (PAD) | Potency (PC15) | Potency (PC26) | Potency (PC49) | Potency (SC27B) | Potency (TAB109) | Potency (TAB113) | Potency (TAB165) | max response (CRL-7250) -2.13% | max response (HEK293) -9.06% | outcome (HaCat [1]) | max response (KB-3-1) 0.165% | outcome (NIH3T3) | outcome (HACAT [2])

c1ccc2c(c1)CCCC2C1=NCCN1 (configuration not stated)
inactive: max response (CRL-7250) 0.704% | max response (HEK293) 3.92% | outcome (HaCat [1]) | max response (KB-3-1) 10.6% | outcome (NIH3T3) | outcome (HACAT [2])

CCCCCN(CCCCC)C(=O)C(CCC(=O)O)NC(=O)c1ccc(Cl)c(Cl)c1 (configuration not stated)
inactive: Potency (JCK) | Potency (N140) | Potency (P93_24) | Potency (P94_40) | Potency (PAD) | Potency (PC15) | Potency (PC26) | Potency (PC49) | Potency (SC27B) | Potency (TAB109) | Potency (TAB113) | Potency (TAB165) | Potency (W2) | max response (CRL-7250) -3.52% | max response (HEK293) -9.3% | outcome (HaCat [1]) | max response (KB-3-1) -8.56% | max response (NIH3T3) -0.48% | outcome (HACAT [2])

CN(C)CCOC(=O)COc1ccc(Cl)cc1
inactive: Potency (JCK) | Potency (N140) | Potency (P93_24) | Potency (P94_40) | Potency (PAD) | Potency (SC27B) | Potency (TAB109) | Potency (TAB113) | Potency (TAB165) | Potency (W2) | max response (CRL-7250) -13.3% | max response (HEK293) 2.83% | outcome (HaCat [1]) | max response (KB-3-1) -1.09% | max response (NIH3T3) 0.547% | outcome (HACAT [2])

NCCCNCCSP(=O)(O)O
inactive: Potency (JCK) | Potency (N140) | Potency (P93_24) | Potency (P94_40) | Potency (PAD) | Potency (PC15) | Potency (PC26) | Potency (PC49) | Potency (SC27B) | Potency (TAB109) | Potency (TAB113) | Potency (TAB165) | Potency (W2) | outcome (CRL-7250) | max response (HEK293) -18.5% | outcome (HaCat [1]) | max response (KB-3-1) -4.63% | outcome (NIH3T3) | outcome (HACAT [2]) inactive [at 9.27 µM]

CC(C)(C)NCC(O)c1cc(O)cc(O)c1 (configuration not stated)
inactive: max response (CRL-7250) -15.1% | max response (HEK293) -2.84% | max response (HaCat [1]) 4.23% | max response (KB-3-1) -2.33% | max response (NIH3T3) 3.49%

NC(=O)c1cn(Cc2c(F)cccc2F)nn1
inactive: Potency (JCK) | Potency (N140) | Potency (P93_24) | Potency (P94_40) | Potency (PAD) | Potency (PC15) | Potency (PC26) | Potency (PC49) | Potency (SC27B) | Potency (TAB109) | Potency (TAB113) | Potency (TAB165) | Potency (W2) | outcome (CRL-7250) | max response (HEK293) 4.15% | max response (HaCat [1]) 0.796% | max response (KB-3-1) -1.38% | max response (NIH3T3) -0.364%

CC(C(=O)O)c1ccc(CC2CCCC2=O)cc1 (configuration not stated)
inactive: Potency (JCK) | Potency (N140) | Potency (P93_24) | Potency (P94_40) | Potency (PAD) | Potency (PC15) | Potency (PC26) | Potency (PC49) | Potency (SC27B) | Potency (TAB109) | Potency (TAB113) | Potency (TAB165) | Potency (W2) | max response (CRL-7250) 2.29% | outcome (HEK293) | max response (HaCat [1]) -3.69% | max response (KB-3-1) -8.05% | max response (NIH3T3) -16.1% | outcome (HEK293T)

CCN(CC)CCNC(=O)c1ccc(NC(C)=O)cc1
inactive: Potency (JCK) | Potency (N140) | Potency (P93_24) | Potency (P94_40) | Potency (PAD) | Potency (PC15) | Potency (PC26) | Potency (PC49) | Potency (SC27B) | Potency (TAB109) | Potency (TAB113) | Potency (TAB165) | Potency (W2) | outcome (CRL-7250) | max response (HEK293) 3.23% | max response (HaCat [1]) 0.497% | max response (KB-3-1) 1.57% | max response (NIH3T3) -3.76%

COc1cc(C(=O)OCCCN2CCCN(CCCOC(=O)c3cc(OC)c(OC)c(OC)c3)CC2)cc(OC)c1OC
inactive: max response (CRL-7250) -12.1% | max response (HaCat [1]) 3.13% | max response (KB-3-1) -1.09% | max response (NIH3T3) -3.19%
active: Potency (N140) 12.6 µM | Potency (P93_24) 10 µM | Potency (TAB109) 11.2 µM | Potency (TAB113) 11.2 µM | Potency (TAB165) 8.91 µM | Potency (W2) 3.01 µM | Potency (HEK293) 21.1 µM

CC(=O)Nc1nnc(S(N)(=O)=O)s1
inactive: Potency (JCK) | Potency (N140) | Potency (P93_24) | Potency (P94_40) | Potency (PAD) | Potency (PC15) | Potency (PC26) | Potency (PC49) | Potency (SC27B) | Potency (TAB109) | Potency (TAB113) | Potency (TAB165) | Potency (W2) | outcome (CRL-7250) | max response (HEK293) 3.96% | max response (HaCat [1]) 4.4% | max response (KB-3-1) 1.55% | outcome (NIH3T3)

CCc1c(C)[nH]c2c1C(=O)C(CN1CCOCC1)CC2 (configuration not stated)
inactive: outcome (CRL-7250) | max response (HEK293) -11.2% | max response (KB-3-1) -8.21% | outcome (NIH3T3)

CC(=O)Oc1cc(C(C)C)c(OCCN(C)C)cc1C
inactive: Potency (JCK) | Potency (N140) | Potency (P93_24) | Potency (P94_40) | Potency (PAD) | Potency (PC15) | Potency (PC26) | Potency (PC49) | Potency (SC27B) | Potency (TAB109) | Potency (TAB113) | Potency (TAB165) | Potency (W2) | max response (CRL-7250) -7.06% | outcome (HEK293) | max response (HaCat [1]) 3.27% | max response (KB-3-1) 3.97% | outcome (NIH3T3) | outcome (HEK293T)

CCCCNc1ccc(C(=O)OCCN(C)C)cc1
inactive: Potency (JCK) | Potency (N140) | Potency (P93_24) | Potency (P94_40) | Potency (PAD) | Potency (SC27B) | Potency (TAB109) | Potency (TAB113) | Potency (TAB165) | Potency (W2) | max response (CRL-7250) 3.25% | max response (HEK293) -4% | max response (HaCat [1]) -3.56% | max response (KB-3-1) 0.24% | outcome (NIH3T3)
